The sample as a whole holds a higher share of hits than the screen did.
Tg IFNy HTS: T. gondii growth inhibition under IFN-gamma; 69,000 tested, 3.8% active; AID 1259416; Toxoplasma gondii growth in IFN-gamma-treated host cells; stronger effect = lower value; activity change, negative = inhibition, % (no concentration beside the values); in the data active means activity change below about -70%, passing the limit was not always enough;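 further: host cells are HeLa cells infected with Toxoplasma gondii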
Each line names hits and unclear results; the compound was inactive in the other large screens; ! = repeats disagree.

O=C(NCc1ccc(F)cc1)c1cc2cccnc2n(Cc2ccc(Cl)cc2)c1=O	none
O=C(NC1CCCCC1)c1cc2cccnc2n(Cc2ccccc2F)c1=O	none
Cc1c2ccncc2c(C)c2c1[nH]c1ccccc12	Tg IFNy HTS -80
COC(=O)C[C@@](O)(CCC(C)(C)O)C(=O)O[C@@H]1C(OC)=C[C@]23CCCN2CCc2cc4c(cc2[C@@H]13)OCO4	Tg IFNy HTS -83.9
O=C1[C@H]2CCNC[C@H]2OCCN1c1ccccc1	none
Cc1ccnc(CC(C)N(C)Cc2ccc(CN(C)S(C)(=O)=O)o2)c1 (centres undefined)	none
CCCN1CCC[C@@H]2Cc3[nH]ncc3C[C@H]21	Tg IFNy HTS -73
N#Cc1cccc(NC2COC3(CCCN(CC(=O)O)C3)C2)n1 (centres undefined)	none
O=C(NC(=O)c1c(F)cccc1F)Nc1cc(Cl)c(OC(F)(F)C(F)C(F)(F)F)cc1Cl (centres undefined)	Tg IFNy HTS -76
C[N+]1(C)CCc2cc3c(cc2[C@H]1C1OC(=O)c2c1ccc1c2OCO1)OCO3 (some centres undefined)	none
C=CCOC(=O)N1CCOC2(CNCCOC2)C1 (centres undefined)	none
CN(C)C1CC2(CCN(Cc3ccnn3C)C2)C1 (centres undefined)	none
COC(=O)c1cccc(CN(C)C(C)Cc2cc(C)ccn2)n1 (centres undefined)	none
COCCN1CCN(C)C2(CCN(Cc3ccncc3)CC2)C1=O	none
CN(C)C(=O)CN1CCC2C1CC(=O)N2Cc1cccnc1 (centres undefined)	none
C[C@@H]1O[C@@H](O[C@@H]2C=C3CCC4C(CC[C@]5(C)[C@@H](c6ccc(=O)oc6)CC[C@]45O)[C@@]3(C)CC2)C(O)C(O)[C@H]1O (some centres undefined)	Tg IFNy HTS -80
Cc1nccc2c1[nH]c1ccccc12	none
O=C(O)CCC1C(=O)NC(=O)NC1=O	none
Cc1cc(C)c(NC(=O)c2cc3cccnc3n(Cc3ccccc3)c2=O)c(C)c1	none
Cn1cccc1CN1CC2(CCN(C(=O)c3cccnc3)C2)C1	none
Cc1nccc([C@H]2C[C@@H]3CCN(Cc4cnn(C)c4)C[C@@H]3O2)n1	none
CN(C)CCN1C[C@H](OCc2ccccn2)[C@@H]2COC[C@@H]21	none
O=C(NCc1ccco1)c1cc2cccnc2n(Cc2ccc(F)cc2)c1=O	Tg IFNy HTS -95.0
C[N+]1(C)CCc2cc3c(cc2C1[C@@H]1OC(=O)c2c1ccc1c2OCO1)OCO3 (some centres undefined)	none
C1CCN(CC2COC3(CNCCOC3)C2)C1 (centres undefined)	none
Cn1cc(CN2CC[C@H]3C[C@H](c4ccncn4)O[C@H]3C2)cn1	none
O=C(NCc1cccc(OC(F)F)c1)c1cn(CC2CCCNC2)nn1 (centres undefined)	none
Cc1ccc(N2CCC3(CC2)C(=O)N(C)CCN3C)nn1	none
CC(=O)O[C@H]1C[C@H](O[C@H]2[C@@H](O)C[C@H](O[C@H]3[C@@H](O)C[C@H](O[C@H]4CC[C@@]5(C)C(CCC6C5C[C@@H](O)[C@]5(C)[C@@H](C7=CC(=O)OC7)CC[C@]65O)C4)O[C@@H]3C)O[C@@H]2C)O[C@H](C)[C@H]1O[C@@H]1O[C@H](CO)[C@@H](O)[C@H](O)[C@H]1O (some centres undefined)	Tg IFNy HTS -73
COC1C(O)CC(OC2C(O)CC(OC3C(O)CC(OC4CCC5(C)C(CCC6[C@@H]5CC(O)C5(C)C(C7=CC(=O)OC7)CCC65O)C4)OC3C)OC2C)OC1C (some centres undefined)	Tg IFNy HTS -77
CCCN1CCC[C@@H]2Cc3nc(N)ncc3C[C@H]21	none
C[C@@]1(CO)[C@H](O)CC[C@@]2(C)[C@H]1CC[C@H]1C[C@@H]3C[C@@]12CC[C@]3(O)CO	Tg IFNy HTS -86
O=C(NCCC(c1ccccc1)c1ccccc1)c1cc2cccnc2n(Cc2ccccc2)c1=O	none
CCCCOC(=O)c1ccc(NC(=O)c2cc3cccnc3n(Cc3ccccc3F)c2=O)cc1	none
O=C(Nc1ccc(F)cc1)c1cc2cccnc2n(Cc2ccccc2)c1=O	none
CCOC(=O)CNC(=O)c1cc2cccnc2n(Cc2ccccc2)c1=O	none
C[C@]12CC[C@H](O)C[C@H]1CC[C@@H]1[C@@H]2CC[C@]2(C)[C@@](O)(c3ccoc3)CC[C@]12O	none
C#C[C@]1(O)CC[C@H]2[C@@H]3CCC4=CC(=O)CC[C@]4(C)[C@H]3CC[C@@]21C	none
CC(C)NC(=O)[C@H]1CCS(=O)(=O)[C@H]2CNC[C@@H]12	none
CNC(=O)CN1CCOCC12CCN(c1ccc(C)nn1)CC2	none
C[C@H]1OC(O[C@H]2[C@@H](O)CC(O[C@H]3[C@@H](O)C[C@H](O[C@H]4CC[C@]5(C)C6CC[C@]7(C)[C@@H](C8=CC(=O)OC8)[C@@H](O)C[C@]7(O)[C@@H]6CC[C@@H]5C4)O[C@@H]3C)O[C@@H]2C)C[C@H](O)C1O (some centres undefined)	Tg IFNy HTS -73
CN(C)c1ncc2c(n1)C1(CCN(Cc3cccnc3)C1)COC2 (centres undefined)	none
COc1ccc(CN2CCC3(CC2)COCCN3CC2CC2)cn1	none
O=C(Cn1cc(C(F)(F)F)ccc1=O)N1CCC2(CCCNC2)C1 (centres undefined)	none
COCCN1C[C@H]2[C@H](OC)CCN(S(=O)(=O)c3cccnc3)[C@H]2C1	none
CC(C)N(C)Cc1cncc2c1CCN(c1ccccn1)C2	none
Cc1ccc(CNC(=O)c2cc3cccnc3n(Cc3ccc(F)cc3)c2=O)cc1	none
Cn1cccc1C(=O)N1C[C@H]2CN(Cc3cccnc3)C[C@H]2C1	none
c1ccc(COC2CC3CN(Cc4cccs4)CCN3C2)nc1 (centres undefined)	none
Cc1nc(CN2CCC3(CC2)C(=O)N(C)c2ccccc23)cs1	none
Oc1ccc2c3c1OC1c4c(c5ccccc5n4Cc4ccccc4)CC4(O)C(C2)N(CC2CC2)CCC314 (centres undefined)	none
CC(C)(O)CN1C[C@H]2CCC[C@@H](CNc3ncccn3)[C@@H]2C1	none
COc1ccc2c(c1)C1(CCN(C(=O)c3cnc4ccccc4n3)CC1)CC2CC(=O)O (centres undefined)	none
COc1ccc(/C=C/C(=O)C2C(=O)N(C)C34CCCC3C2c2ccccc2O4)cc1 (centres undefined)	none
c1ccc2c(c1)[nH]c1cnccc12	none
Cc1cc(C)c2c(CC(=O)N(C)CCN(C)C)coc2c1	none
CCOc1ccccc1NC(=O)c1cc2cccnc2n(Cc2ccccc2)c1=O	none
Cc1ccc(NC(=O)c2cc3cccnc3n(Cc3ccccc3F)c2=O)cc1F	none
C[C@@H]1CN2CCCC2CN1Cc1cnc(N2CCOCC2)nc1 (some centres undefined)	none
CCc1ccc(NC(=O)c2cc3cccnc3n(Cc3ccccc3)c2=O)cc1	none
O=C(NCCC(c1ccccc1)c1ccccc1)c1cc2cccnc2n(Cc2ccc(F)cc2)c1=O	Tg IFNy HTS -83
c1ccc(CN2CC[C@H]3[C@@H]2CCN3Cc2cccs2)nc1	none
O=c1[nH]c2ccc(Cl)cc2c(N[C@@H]2CN3CCC2CC3)c1-c1nc2ccccc2[nH]1	Tg IFNy HTS -76
NC1CCN(c2cccnc2)C1 (centres undefined)	none
CNC(=O)[C@H]1CC2CN(c3cc(OC)ncn3)CC2N1C(C)C (some centres undefined)	none
COc1ccc(N2C(=O)NC(=O)C3(Cc4cccc(F)c4N4CCC(c5ccccc5)CC43)C2=O)cc1 (centres undefined)	Tg IFNy HTS -99.3
O=C(NCC1CCOCC1)c1cnc(Nc2ccc(Cl)cc2Cl)nc1C(F)(F)F	Tg IFNy HTS -73.8
Fc1ccc(C(OCCN2CCN(C/C=C/c3ccccc3)CC2)c2ccc(F)cc2)cc1	Tg IFNy HTS -81!

Assay outcomes: PubChem, Broad Institute
